Menin-MLL FL inh: inhibitors of human menin-MLL interaction, wild-type MLL peptide; AID 1766; 290,000 tested, under 10 active; FP activity change, % at 61.4 µM; Fluorescence polarization, fluorescein-MLL peptide displacement from menin; active = well fitted curve in the direction sought with a large enough effect in the polarisation, not every such curve was filed as active; inconclusive = small, poorly fitted or top-dose-only effect, or effect the other way, or a change in a side signal; inactive = no such curve, though single readings can be large or run the other way; the % refers to the polarisation
MLL CXXC-DNA inh: inhibitors of human MLL CXXC domain-DNA interaction | Q03164 | MLL-CXXC / FITC-HOXA9 DNA fluorescence polarization | Potency, µM (series often up to 115 µM), hits mostly inhibitors | 0.037% of 290,000 active | AID 2662; active = well fitted inhibition curve with a large enough effect in the polarisation, with a control signal flat, not every such curve was filed as active; inconclusive = small, poorly fitted or top-dose-only effect, or effect the other way, or a change in a side signal; inactive = no such curve, though single readings can be large or run the other way; the % refers to the polarisation
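Purified MLL-CXXC (added from a 7 uM solution) was preincubated 5 min at ambient with pinned compounds in 50 mM Tris-HCl pH 7.5, 50 mM NaCl, 1 mM DTT, 0.05% BSA. Fluorescein-labeled HOX-A9 DNA (50 nM solution) followed, 30 min, then polarization read.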
Akt phos inh: Akt phosphorylation inhibition. Neuro2A IGF-stimulated pAkt S473 HTRF, 20 min; active compounds read low. AID 651550. 0.32% of 360,000 active. activity change, % for hits at 50 µM; in the data active = activity change below about -80%; inconclusive = mostly about -51% to -80%
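Single-point screen (50 µM final compound) in Neuro2A cells stimulated 20 min with 6 nM IGF at 37 deg C. After lysis, Ser473-phosphorylated Akt read by HTRF (ex 330 nm, em 615/665 nm) as the 665/615 ratio.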
ASM inhibitor: blocks human secretory acid sphingomyelinase | placental ASM, HMU-PC fluorogenic substrate, 60 min | Potency, µM (titrated, usually from 57.5 µM), hits mostly inhibitors | 0.006% of 340,000 active | AID 504937
Target sequence (P17405 47-631 limits assumed): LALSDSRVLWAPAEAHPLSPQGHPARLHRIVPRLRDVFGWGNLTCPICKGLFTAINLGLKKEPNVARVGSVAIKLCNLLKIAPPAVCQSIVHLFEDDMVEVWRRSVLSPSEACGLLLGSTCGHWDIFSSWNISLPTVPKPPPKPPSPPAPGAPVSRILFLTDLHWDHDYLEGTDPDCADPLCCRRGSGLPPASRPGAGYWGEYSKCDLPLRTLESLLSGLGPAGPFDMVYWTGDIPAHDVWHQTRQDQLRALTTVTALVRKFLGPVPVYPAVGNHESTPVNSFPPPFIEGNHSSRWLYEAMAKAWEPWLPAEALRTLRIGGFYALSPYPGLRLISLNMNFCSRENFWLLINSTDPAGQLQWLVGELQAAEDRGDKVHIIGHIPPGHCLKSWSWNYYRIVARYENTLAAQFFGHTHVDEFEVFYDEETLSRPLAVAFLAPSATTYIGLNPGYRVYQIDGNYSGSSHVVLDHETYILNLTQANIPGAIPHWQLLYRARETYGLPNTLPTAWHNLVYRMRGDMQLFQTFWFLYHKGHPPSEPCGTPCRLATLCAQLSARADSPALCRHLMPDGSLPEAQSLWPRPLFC
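Fluorogenic HMU-PC substrate (9 uM final) is turned over by placental ASM in 60 min at 37 C after a 10 min compound preincubation. Reaction ended by alkaline stop (pH 10), with fluorescence read at 386/447 nm.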
MBNL1-CUG inh: MBNL1-poly(CUG) RNA binding inhibition. Potency, µM (top dose mostly 57.5 µM), most hits filed as inhibitors. Q9NR56. TR-FRET MBNL1-His/biotin-(CUG)12 binding, 665/545 ratio. 0.036% of 280,000 active; active = well fitted inhibition curve with a large enough effect in the signal ratio, with a control signal flat, not every such curve was filed as active; inconclusive = small, poorly fitted or top-dose-only effect, or effect the other way, or a change in a side signal; inactive = no such curve, though single readings can be large or run the other way; the % refers to the signal ratio
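Ratiometric TR-FRET (665 over 545 nm, excitation 340 nm) tracks disruption of MBNL1-His/biotin-(CUG)12 complex after 60 min at room temperature, with compounds at 92 nM to 58 uM final.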
Menin MLL FP TR: displaces Texas Red mutant MLL peptide from human menin | O00255 | Menin + Texas Red MLL mutant peptide, fluorescence polarization | Potency, µM (series often up to 61.6 µM), most hits filed as inhibitors | 0.23% of 270,000 active; active = well fitted inhibition curve with a large enough effect in the polarisation, with a control signal flat, not every such curve was filed as active; inconclusive = small, poorly fitted or top-dose-only effect, or effect the other way, or a change in a side signal; inactive = no such curve, though single readings can be large or run the other way; the % refers to the polarisation
MLL CXXC Fl: MLL CXXC-DNA interaction inhibition, fluorescein FP. shares compounds with MLL CXXC-DNA inh. MLL CXXC-DNA binding, fluorescein FP. Potency, µM (doses to about 345 µM), hits mostly inhibitors. 70% of 200 active; also: nearly all actives have a fitted effect of over 80% in size
MLL CXXC FP-TR: disrupts human MLL CXXC domain binding to DNA, Texas Red; shares compounds with MLL CXXC-DNA inh; MLL CXXC-DNA binding, Texas Red fluorescence polarization; Potency, µM (series often up to 345 µM), hits mostly inhibitors; 40% of 200 active; also: nearly all actives have a fitted effect of over 75% in size
MLL CXXC TRF: disrupts human MLL CXXC domain binding to DNA by HTRF | AID 624162 | Potency, µM (highest dose often 172 µM), most hits filed as inhibitors | MLL CXXC-DNA binding, HTRF, biochemical | shares compounds with MLL CXXC-DNA inh | 30% of 210 active; also: nearly all actives have a fitted effect of over 80% in size
Large screens that a line does not name were inactive (follow-up assays come after a bar, where shown). Compounds with a hit are over-represented: about 0.45% of the library has one in this group of screens. Unless noted, calls follow the shape of the dose curve; as a rule, active = well fitted inhibition curve with a large enough effect; inconclusive = small, poorly fitted or top-dose-only effect; inactive = no such curve, though single readings can be large or run the other way.

CC(=O)Nc1ccc2cc3ccc(NC(C)=O)cc3nc2c1	Menin-MLL FL inh inconclusive, MLL CXXC-DNA inh 40µM (no result: MBNL1-CUG inh, Menin MLL FP TR) | MLL CXXC Fl 113µM | MLL CXXC FP-TR inconclusive | MLL CXXC TRF inactive
COc1ccc(Br)cc1CNc1ccc(N2CCOCC2)cc1	Menin MLL FP TR 14µM
COc1cc2c(cc1OC)CN(C(=O)CSc1ccc(F)cc1)CC2	none (no result: Menin-MLL FL inh, MLL CXXC-DNA inh, MBNL1-CUG inh, Menin MLL FP TR)
COc1ccc2cc(C(=O)NCc3ccco3)c(=Nc3ccc(C(=O)O)cc3)oc2c1	Akt phos inh -112%
Nc1c(N=Nc2ccc(-c3ccc(N=Nc4cc(S(=O)(=O)O)c5ccccc5c4N)cc3)cc2)cc(S(=O)(=O)O)c2ccccc12	Menin-MLL FL inh inconclusive, MLL CXXC-DNA inh 35µM, Menin MLL FP TR inconclusive (no result: Akt phos inh, ASM inhibitor, MBNL1-CUG inh) | MLL CXXC Fl 22µM | MLL CXXC FP-TR 25µM | MLL CXXC TRF 9.7µM
COc1ccc(C(=O)NCc2cccnc2)cc1	none
O=C1NC(=S)NC1=Cc1ccccc1O	none (no result: Menin-MLL FL inh, MLL CXXC-DNA inh, MBNL1-CUG inh, Menin MLL FP TR)
Cc1[nH][nH]c(=O)c1C(c1ccc(-c2ccc(F)cc2)o1)c1c(C)[nH][nH]c1=O	Menin MLL FP TR inconclusive
COc1cc(O)oc1C=Nc1ccc(Cl)cc1	Akt phos inh -119%
COC(=O)Cc1c(C)nc2nc(-c3ccc(C)cc3)[nH]n2c1=O	none
c1ccc(-c2cnnc(SCc3cn4cccnc4n3)n2)cc1	Akt phos inh -112%, MBNL1-CUG inh inconclusive
Cn1c(CC(=O)Nc2ccc(Cl)c(Cl)c2)n[nH]c1=S	none
COc1ccc(/C=N/n2cnnc2SCc2ccc(OC)cc2)cc1	none
Cc1cc(C)cc(OCc2nc3ncc(Br)cc3[nH]2)c1	none (no result: Menin-MLL FL inh, MLL CXXC-DNA inh, MBNL1-CUG inh, Menin MLL FP TR)
Cc1ccsc1C=C1C(=O)c2ccccc2C1=O	MLL CXXC-DNA inh inconclusive, MBNL1-CUG inh inconclusive, Menin MLL FP TR inconclusive | MLL CXXC Fl 10µM | MLL CXXC FP-TR inactive | MLL CXXC TRF inactive
COc1cc(C(=O)NCCc2ncccc2C)ccc1OC1CCN(C(C)=O)CC1	none (no result: Menin-MLL FL inh, Menin MLL FP TR)
COc1ccc(/C=N/n2cnnc2SCc2ccccc2)cc1	Akt phos inh -110%
COC(=O)c1cc2c(-c3ccccc3)c(C)c3ccccn3c-2c1C(=O)OC	Menin-MLL FL inh inconclusive, Akt phos inh inconclusive, ASM inhibitor inconclusive, Menin MLL FP TR 35µM
COc1ccc(Cc2c(C3CCCCC3)nc3ccc(Cl)cn23)c(C)c1	none (no result: Menin-MLL FL inh, MLL CXXC-DNA inh, ASM inhibitor, MBNL1-CUG inh, Menin MLL FP TR)
CCCCNC(=O)CCCCn1c(=S)[nH]c2c([nH]c3ccc(OC)cc32)c1=O	none
CCOC(=O)C1=C(c2ccccc2)N=c2s/c(=C\c3ccc(O)cc3)c(=O)n2C1c1cccs1 (stereo not drawn)	Menin-MLL FL inh inconclusive, MLL CXXC-DNA inh inconclusive, Menin MLL FP TR 35µM (no result: Akt phos inh)
COc1ccc(NC(=O)NC2CCCCCCC2)cc1	none
COc1cccc(N(CC(=O)NC(C)c2ccccc2)S(C)(=O)=O)c1 (stereo not drawn)	Akt phos inh -119%
CC(C)Cn1c(SCC(=O)NCc2ccco2)nnc1-c1ccncc1	MLL CXXC-DNA inh inconclusive | MLL CXXC Fl 1.6µM | MLL CXXC FP-TR inactive | MLL CXXC TRF inactive
COc1[nH]c(/N=C/c2ccccc2)c(C#N)c1C#N	Menin-MLL FL inh inconclusive, Menin MLL FP TR 11µM
COc1cc(O)oc1C=Nc1ccc(Cl)cc1Cl	none
CCOC(=O)N1CCN(C(=O)Cc2ccc(-n3c(=O)[nH]c4ccccc4c3=O)cc2)CC1	Akt phos inh -109%
CCOC(=O)C1CCN(S(=O)(=O)c2cc(Cl)c(C)cc2OC)CC1	Akt phos inh -105%
CN(CC(=O)Nc1ccc(F)c(F)c1F)C(=O)C1=COCCO1	none (no result: Menin-MLL FL inh, Menin MLL FP TR)
Cc1[nH][nH]c(=O)c1C(c1ccc(-c2ccc(C(=O)O)cc2)o1)c1c(C)[nH][nH]c1=O	MLL CXXC-DNA inh inconclusive, MBNL1-CUG inh inconclusive | MLL CXXC Fl inactive | MLL CXXC FP-TR inactive | MLL CXXC TRF inconclusive
Fc1ccc(CSc2ncnc3sc4c(c23)CCCC4)cc1	Akt phos inh -114%
CN(C)CCOc1nc(-c2ccccc2)nc2c1oc1ccccc12	MLL CXXC-DNA inh 35µM | MLL CXXC Fl 126µM | MLL CXXC FP-TR inconclusive | MLL CXXC TRF inactive
N#C/C(=C(/O)COC(=O)CCCNC(=O)c1ccc(Cl)cc1)c1nc2ccccc2[nH]1	Menin-MLL FL inh inconclusive, Akt phos inh -102%
Cn1cc(S(=O)(=O)N2CCc3ccccc32)cc1C(=O)Nc1ccc(Cl)cc1	none (no result: MLL CXXC-DNA inh)
O=C(CSc1nc2ccccc2c(=O)n1Cc1ccc(F)cc1)NCc1cccs1	MLL CXXC-DNA inh 7.9µM | MLL CXXC Fl inactive | MLL CXXC FP-TR inactive | MLL CXXC TRF inactive
CC(C)N1CCC(N2CCN(C/C=C/c3ccccc3)CC2CCO)CC1 (stereo not drawn)	none
CC1=NN(c2ccc(Br)cc2)C(=O)/C1=C/c1ccc(-c2ccccc2C(=O)O)o1	MLL CXXC-DNA inh inconclusive, Menin MLL FP TR inconclusive | MLL CXXC Fl 113µM | MLL CXXC FP-TR 89µM | MLL CXXC TRF inactive
CCOC(=O)C1CCN(S(=O)(=O)c2ccc(Cl)cc2OC)CC1	none
Cc1ccn(C(=O)c2ccc(NC(=O)C3CCCCC3)cc2)n1	none
N#Cc1cnc2sc3ccccc3n2c1=N	Akt phos inh -118%
CCC(C)NS(=O)(=O)c1ccc(OCC(=O)Nc2ccc(F)cc2F)cc1 (stereo not drawn)	Akt phos inh -111%
COc1cccc(OCc2nc3ncc(Br)cc3[nH]2)c1	Akt phos inh -97%
O/N=C1\CCc2cc(Cl)ccc21	Akt phos inh -102%
Cc1oc(/N=C/c2ccccc2)c(C#N)c1C	none
COc1ccc(CNc2ccc(N3CCOCC3)cc2)cc1	none
CC(/C=C1\NC(=S)NC1=O)=C\c1ccccc1	MLL CXXC-DNA inh 45µM, MBNL1-CUG inh inconclusive | MLL CXXC Fl 0.13µM | MLL CXXC FP-TR inconclusive | MLL CXXC TRF inactive
COc1ccc2[nH]c(=O)c(COC(=O)c3ccco3)cc2c1	Akt phos inh -114%, MBNL1-CUG inh inconclusive
COCc1c(C(=O)OCC(=O)c2c(N)n(CC(C)C)c(=O)n(C)c2=O)oc2ccccc12	Akt phos inh -103%
Cn1c(SCC(=O)NCc2ccco2)nnc1-c1ccccc1	none

Compound activity from PubChem.
